The whole screen tested about 52,000 compounds, of which about 1,700 (3.3%) were called active. This is one part of a sample in which actives are shown more often than they occur. Rule as the data show it: active = survival mostly below about 52% (no sharp cut-off); inactive = mostly above about 56%.
System: Wild type
Experiment: S. aureus survival, RN4220 and DeltatarO strains – OD600, teichoic acid synthesis inhibitors, primary screen (AID 463173)
Settings: S. aureus RN4220 wild type/DeltatarO growth, OD600, 18 h, active compounds read low, screened at 18.75 µg/mL (by protocol)

Structure (SMILES)	survival
CCn1c2ccccc2c2cc(CN3CCN(Cc4ccccc4C)CC3)ccc21	-1% (active)
Cc1nn(C(=O)c2ccc(Cl)cc2)c(C)c1Sc1ccc(Cl)cc1	40% (inactive)
COc1ccc(/C=C\c2onc(C)c2S(=O)(=O)N2CCC(C(=O)Nc3ccccc3OC)CC2)cc1	116% (inactive)
COc1ccc(NC(=O)C2CCN(C(=O)c3sc4nc[nH]c(=O)c4c3C)CC2)cc1Cl	85% (inactive)
Cc1ccccc1OCc1nc2ccccc2n1Cc1ccccc1Cl	0% (active)
COc1ccccc1CNC(=O)c1cccn1-c1nnc(N2CCCC2)s1	81% (inactive)
CCc1ccccc1NC(=O)N1CCC(CN2CCc3ccccc3C2)CC1	60% (inactive)
CCCCSc1nnc2c(n1)OC(c1ccc(Br)s1)Nc1ccccc1-2 (stereo not given)	9% (active)
Cc1ccc(-c2cc(C(=O)Oc3ccccc3)c3cccc(C)c3n2)cc1	13% (active)
CC(=O)Nc1ccc(NC(=O)c2ccc3c(c2)NC(=O)c2ccccc2S3)cc1	138% (inactive)
CCc1ccc(NC(=O)N(Cc2cn(CC)c3ccccc23)C2CCCCC2)cc1	0% (active)
CC(NC(=O)c1ccc(CSc2nc3ccncc3n2Cc2ccc(F)cc2)cc1)c1ccccc1 (stereo not given)	92% (inactive)
Cc1cccc2cc(C#N)c(SCC(=O)NCC3CCCO3)nc12 (stereo not given)	103% (inactive)
COc1ccc(CCNC(=O)C(=O)NCC(c2cccs2)S(=O)(=O)c2ccc(F)cc2)cc1 (stereo not given)	73% (inactive)
CC(C)c1ccc(NC(=O)N2c3ccccc3Sc3ccccc32)cc1	5% (active)
CCOc1ccc(NC(=O)N(Cc2c[nH]c3ccccc23)C2CCCCC2)cc1	79% (inactive)
CCN(c1ccccc1C)S(=O)(=O)c1nnc(NC(=O)c2ccc(OC)c(OC)c2)s1	42% (inactive)
CCCCN1C(=O)C(O)(CC(=O)c2ccc(C(C)(C)C)cc2)c2ccccc21 (stereo not given)	3% (active)
CC(C)c1ccc(NC(=O)c2ccc3oc(=O)c(S(=O)(=O)c4ccc(F)cc4)cc3c2)cc1	70% (inactive)
CCC(Cc1ccccc1)NC(=O)Cn1ncc2c3ccccc3n(Cc3ccccc3)c2c1=O (stereo not given)	80% (inactive)

Structure (SMILES)	survival
O=C(Cn1c(=O)nc(-c2ccccc2)c2ccccc21)NCc1ccccc1Cl	73% (inactive)
O=C(c1cc2nc(-c3ccccc3)cc(-c3ccccc3)n2n1)N1CCCC1	100% (inactive)
COc1ccc(N2CCN(c3nc4ccc(C)cc4n4nnnc34)CC2)cc1	-6% (active)
Cc1ccc(C)c(N2CCN(S(=O)(=O)c3cn(C)c(C)n3)CC2)c1	68% (inactive)
COc1ccc(Cl)cc1-n1nnc(-c2nc(-c3ccc4c(c3)OCO4)no2)c1C	71% (inactive)
FC(F)(F)c1cccc(-c2nnn3c2nc(NC2CCCCC2)c2ccccc23)c1	28% (inactive)
CN1CCN(C(=O)/C=C\C(=O)O)CC1	122% (inactive)
Cc1ccc(Cn2ccnc2SCC(=O)Nc2nnc(C)s2)cc1	65% (inactive)
CCOc1ccccc1NC(=O)CN1C=NS(=O)(=O)c2ccccc21	59% (inactive)
CCc1ccc(C(=O)c2cn(CC(=O)Nc3ccc4c(c3)OCCO4)c3ccc(C)cc3c2=O)cc1	84% (inactive)
CN(C)c1ccc(NC(=O)CN2C(=O)c3ccccc3Sc3ccc(C(=O)N4CCCC4)cc32)cc1	-4% (active)
CCOC(=O)c1cnc2c(ccc3ccccc32)c1Nc1cccc(C(F)(F)F)c1	37% (inactive)
Nc1cc(=O)nc(SCC(=O)Nc2ccccc2)n1CCc1ccccc1	69% (inactive)
Cc1cccc(-c2nc3scc(CCNC(=O)c4ccc(Br)o4)n3n2)c1	74% (inactive)
CCCCc1nc2c(nnn2Cc2ccccc2)c(=O)[nH]1	104% (inactive)
Cc1ccccc1CS(=O)(=O)Cc1ccc(C(=O)NCCc2ccc(Cl)cc2)o1	88% (inactive)
Cc1cccc(C(=O)Nc2sc3c(c2C(=O)Nc2ccccc2)CCC3)c1	67% (inactive)
CC(C)NC(=O)/C=C/c1ccc2c(c1)OCO2	110% (inactive)
Cc1cccn2c(=O)c3cc(C(=O)NC(C)C)n(C)c3nc12	82% (inactive)
CCc1ccc(C(=O)CC2(O)C(=O)N(Cc3ccc(C)cc3)c3ccccc32)cc1 (stereo not given)	48% (inactive)

Structure (SMILES)	survival
CCOc1ccc(NS(=O)(=O)c2ccc3[nH]cc(C(=O)N4CCCCCC4)c(=O)c3c2)cc1	122% (inactive)
Cc1ccc(Sc2c(C)nn(C(C)(C)C)c2OC(=O)C(C)(C)C)cc1	-8% (active)
CCCN(CCC)CCNC(=O)C1CCN(c2nc3ccc(CC)cc3s2)CC1	67% (inactive)
Cc1ccc(Cl)cc1N1CCN(C(=O)c2c(C)oc3ncnc(N4CCCCC4)c23)CC1	-6% (active)
COc1ccc(C2c3c(-c4ccccc4O)n[nH]c3C(=O)N2Cc2ccco2)cc1 (stereo not given)	10% (active)
O=C(CSc1nnc2[nH]c(=O)cc(-c3ccccc3)n12)Nc1ccc(F)cc1F	94% (inactive)
Cc1ccc(C)n1-c1nnc(N2CCCC(C(=O)NCc3cccc(F)c3)C2)s1 (stereo not given)	81% (inactive)
Cn1c(-c2ccc(NC(=O)c3ccccc3)cc2)n[nH]c1=S	113% (inactive)
CCCCNC(=O)CSc1nc2ccccc2nc1Cc1ccc(Cl)cc1	146% (inactive)
Cc1ccc(C)c(N2CCN(c3cc(C)nc4c(-c5ccc(Cl)cc5)c(C)nn34)CC2)c1	96% (inactive)
O=S(=O)(NCCc1csc2nc(-c3ccccc3)nn12)c1cccs1	81% (inactive)
CC(C)N(C(=O)CN1CCN(Cc2ccccc2)CC1)C(C)C	107% (inactive)
CCC(C(=O)Nc1ccc(C(C)=O)cc1)n1cnc2nc3c(cc2c1=O)CCCC3 (stereo not given)	63% (inactive)
O=C(CSc1nc2c([nH]c3ccccc32)c(=O)n1-c1cccc(Cl)c1)NCc1ccccc1	78% (inactive)
c1ccc(N2CCN(c3ncnc4c3nc3n4CCCCC3)CC2)cc1	72% (inactive)
Cc1ccc(-n2ncc(C(=O)NCc3ccccn3)c2C2CCN(C(=O)OC(C)(C)C)CC2)c(C)c1	45% (inactive)
COc1ccc(-c2cc(C(F)(F)F)nc(S(C)(=O)=O)n2)cc1	98% (inactive)
O=C(CCn1ccc2cc(S(=O)(=O)N3CCCC3)ccc21)NCc1ccccc1Br	72% (inactive)
COc1ccc(CC(C)NS(=O)(=O)c2ccc3c(c2)CCN3S(C)(=O)=O)cc1OC (stereo not given)	134% (inactive)
CCOC(=O)c1c(-c2ccccc2)csc1NC(=O)c1nc(S(=O)(=O)CC)ncc1Cl	2% (active)

Reference: PubChem BioAssay AID463173 (ICCB-Longwood Screening Facility, Harvard Medical School, 2010)
